aSyn 5UTR act: Activators via SNCA 5'UTR binding, MLPCN. alpha-synuclein 5'UTR reporter, activators screen. activity score, % (tested at 7.5 µM), hits read low. 300,000 compounds, 7.1% hits. AID 1814, 2009; in the data active = activity score below about -60%
Of the large screens only hits and unclear results are named; the others gave an inactive call. The list is a sample of the results.

CC(=O)Nc1cccc2c1Cc1ccccc1-2	aSyn 5UTR act -159
COc1ccc(-n2c(=S)[nH]c3cc(C(=O)Nc4ccc(F)cc4)ccc3c2=O)c(OC)c1	aSyn 5UTR act -142
COc1cc(/C=N/Nc2nncc3ccccc23)cc(OC)c1OC	aSyn 5UTR act -108
N/C(=N\OC(=O)c1ccc(Cl)cc1)c1ccn[nH]1	aSyn 5UTR act -77
CC(=O)N=C(N)Sc1nc2ccccc2[nH]1	aSyn 5UTR act -135
Cc1ccc(N=C2NC(=O)/C(=C\c3ccco3)S2)cc1	aSyn 5UTR act -73.6
CCN(CC)c1ccc2c(c1)OC(N)=C(C#N)C2c1cccnc1 (stereo not drawn)	none
O=C(c1cccc(-c2nnc(-c3ccccc3)o2)c1)N1CCCCC1	aSyn 5UTR act -76.1
O=C(OCCOc1ccccc1)c1n[nH]c2ccccc12	aSyn 5UTR act -168.2
CN(C)C(=O)CCCc1nc(-c2ccc(Cl)cc2)no1	aSyn 5UTR act -110.6
O=C(NC(=S)Nc1ccc(N2CCCCC2)cc1)c1cccs1	aSyn 5UTR act -104
CNC(=O)c1ccsc1NC(=O)c1sc2ccccc2c1Cl	aSyn 5UTR act -168
O=C(Nc1nnc(-c2ccccc2Cl)o1)c1cccnc1	aSyn 5UTR act -94
CN(C)c1ccnc2sc(C(=O)c3ccc(Br)cc3)c(N)c12	aSyn 5UTR act -85.4
C=CCn1cccc(C(=O)Nc2ccc(SC)cc2)c1=O	aSyn 5UTR act -155
Cc1cc(C(=O)CSc2nncs2)c(C)n1-c1ccc2c(c1)OCO2	aSyn 5UTR act -153.1
CCCC1CC(=O)OC1(C)C(=O)CSc1n[nH]c(-c2ccccc2)n1 (stereo not drawn)	aSyn 5UTR act -66
Cc1ccc2c(c1)sc1nc(=O)n(-c3cccc(Cl)c3)c(=O)n12	aSyn 5UTR act -209
Cc1nn(C(=O)c2cccs2)c(N)c1-c1ccccc1	aSyn 5UTR act -125.5
Cc1ccsc1/C=N/NC(=O)c1c[nH]c2ccccc12	aSyn 5UTR act -122
COc1ccc(/C=c2/sc3n(c2=O)C(c2ccccc2OC)C2=C(N=3)c3ccccc3CC2)cc1O (stereo not drawn)	none
CCOc1ccc(OCc2ccc(C(=O)OCc3ccccn3)o2)cc1	aSyn 5UTR act -64
Cc1ccc(-c2csc(NC(=O)c3ccno3)n2)cc1	aSyn 5UTR act -128.1
O=C(N/N=C/c1cn(-c2cccs2)nc1-c1ccccc1)c1ccccc1Cl	aSyn 5UTR act -63.2
C/C(=N/NC(=O)c1ccoc1C)C12CC3CC(CC(C3)C1)C2	aSyn 5UTR act -158
CC(=O)c1ccc(NC(=O)c2cccs2)cc1	aSyn 5UTR act -88.4
O=C(CSCc1ccc(F)cc1)N1CCN(c2ccccc2)CC1	aSyn 5UTR act -66.4
N#CCc1ccc(C(=O)c2ccccc2)s1	aSyn 5UTR act -69.6
COc1ccc(/C=C/C(=O)c2cc(F)ccc2OC(=O)c2ccccc2OC)cc1OC	none
CC(=O)Nc1cccc(-n2nnc(SCC(=O)c3ccccc3)n2)c1	aSyn 5UTR act -121
N#C/C(=C\c1ccc(N2CCOCC2)o1)c1ccccc1	aSyn 5UTR act -223
C/C(=N\Nc1nc2ccccc2[nH]1)c1ccc(C)o1	aSyn 5UTR act -236.6
O=C(Nc1ccc2oc(-c3ccncc3)nc2c1)c1ccc([N+](=O)[O-])o1	aSyn 5UTR act -118
CC(C)(C)C(=O)CSc1ncnc2c1cnn2-c1ccccc1	aSyn 5UTR act -162
Nc1ncc(Br)cc1N=Cc1ccccc1	aSyn 5UTR act -197.2
COc1ccc(-c2nc(-c3cccc(C)c3)no2)cc1OC	aSyn 5UTR act -200.3
O=C(CN1CCOCC1)N/N=C/C(Br)=C\c1ccccc1	aSyn 5UTR act -76
COc1ccc(/C(N)=N/OC(=O)c2cccc([N+](=O)[O-])c2)cc1	aSyn 5UTR act -129.2
CCCCOC(=O)Nc1ccc(C)c(Cl)c1	aSyn 5UTR act -164
O=C(NC(=S)Nc1ccccc1)c1ccc(Br)o1	aSyn 5UTR act -287
O=C(CCSc1ccccn1)Nc1ccc(Br)cc1	aSyn 5UTR act -153
Nc1nonc1-n1nnc(C(=O)N/N=C/c2ccc(OCc3cccc(Cl)c3)cc2)c1CN1CCCCC1	aSyn 5UTR act -135.7
COC(=O)c1c(NC(=O)c2ccccc2[N+](=O)[O-])sc2c1CC(C)(C)NC2(C)C	aSyn 5UTR act -70
Clc1ccc(-c2cc(CN3CCOCC3)no2)cc1	aSyn 5UTR act -148.0
C/C(=N\Nc1nc2ccccc2[nH]1)c1cc2ccccc2o1	aSyn 5UTR act -138
N#CC1=C(SCC(=O)Nc2ccccc2)NC(=O)CC1c1ccc(O)cc1 (stereo not drawn)	aSyn 5UTR act -128.0
CCCN1CN=C(Nc2nc3ccccc3o2)NC1	aSyn 5UTR act -112.9
O=C(c1ccccc1)c1ccc2c(c1)OCCCO2	aSyn 5UTR act -63.6
COc1ccc(/C(N)=N/OC(=O)c2cccs2)cc1OC	aSyn 5UTR act -185.8
Fc1cccc(CSc2ccc(-c3ccco3)nn2)c1	aSyn 5UTR act -176
O=C(CSc1cn(Cc2ccccc2)c2ccccc12)N1CCOCC1	aSyn 5UTR act -129.4
C=C(C)CSc1nc2nc(C)c(Br)cc2[nH]1	aSyn 5UTR act -73.4
CCOC(=O)c1sc(Nc2nc(C)cc(C)n2)nc1C	none
COc1ccc(NC(=O)Nc2nnc(-c3ccco3)s2)cc1	aSyn 5UTR act -108
CC(=O)c1cccc(NC(=S)NC(=O)c2cccc(C)c2)c1	aSyn 5UTR act -145
COC(=O)c1sc(Nc2ccccc2)nc1C	aSyn 5UTR act -157
O=C(Nc1ccc([N+](=O)[O-])cc1)N1CCc2ccccc2C1	aSyn 5UTR act -106.0
O=c1[nH]c2ccccc2c2nc3ccccn3c12	aSyn 5UTR act -113.3
COc1cc(-c2noc(C)c2/C=C/c2cccc([N+](=O)[O-])c2)cc(OC)c1OC	none
CC(C)n1c(CN(C)Cc2ccccc2)nc2c1c(=O)n(C)c(=O)n2C	none
CSc1cccc(NC(=O)N2CCCC(CNS(=O)(=O)Cc3ccccc3)C2)c1 (stereo not drawn)	aSyn 5UTR act -98.4
N#C/C(=C/c1ccc(N2CCCCCC2)o1)c1ccc(Cl)cc1	aSyn 5UTR act -299.3
COC(=O)CCS(=O)(=O)c1nc(-c2ccccc2)cc(C(F)(F)F)n1	aSyn 5UTR act -73.2
CCCCCOC(=O)NCC(O)c1ccccc1 (stereo not drawn)	aSyn 5UTR act -128
CCCN1CCC(=O)N([C@H](CSc2ccc(OC)cc2)CC(C)C)CC1	aSyn 5UTR act -113.5
O=C(Nc1ccc(Cl)cc1)Nc1ccccc1CC[N+](=O)[O-]	aSyn 5UTR act -97
CC(C)Oc1cccc(C(=O)NC(=S)Nc2cccnc2)c1	aSyn 5UTR act -114
CCOc1c(OC(C)=O)ccc(/C=C/c2ccc3cccc(OC(C)=O)c3n2)c1[N+](=O)[O-]	aSyn 5UTR act -378
Clc1cc(NCc2cccs2)ccc1N1CCOCC1	aSyn 5UTR act -105
O=C(N/N=C/c1ccsc1)c1c[nH]c2ccccc12	aSyn 5UTR act -126
Cc1ccc2[nH]c(C(=O)Nc3ccc(F)cc3)cc2c1	aSyn 5UTR act -142.2
Cc1ccc(NC(=O)CSc2ncccc2C(=O)Oc2cccc([N+](=O)[O-])c2)cc1Cl	aSyn 5UTR act -157.3
Cc1cc(=O)n2nc(-c3ccc(C(F)(F)F)cc3)sc2n1	aSyn 5UTR act -149
CN1CCN(c2ccc(-c3ccc4ccccc4n3)cc2)CC1	none
O=C1NC(=Nc2ccc(O)cc2)S/C1=C/c1ccco1	aSyn 5UTR act -87.8
COc1ccccc1C(=O)NNC(=O)c1cccc(C)c1	aSyn 5UTR act -139
CCN(CC)c1cc(C)c2cc(NC(=O)c3ccccc3F)ccc2n1	aSyn 5UTR act -125
O=C(OCC(=O)c1cccc2ccccc12)c1ccc(CO)cc1	aSyn 5UTR act -98
Cc1ccc(-c2noc(CN3CCCCC3)n2)cc1	aSyn 5UTR act -126
COc1ccccc1-n1cnc2cc(NCc3ccco3)ccc21	none
O=C(Nc1ccc(Cl)cn1)c1ccc(COc2ccccc2Br)o1	aSyn 5UTR act -116.7
CC(C)C(=O)N1CCN(c2ccc(NC(=O)c3ccc4c(c3)OCCO4)cc2Cl)CC1	aSyn 5UTR act -109
O=C(O)C(=O)/C(=C\c1ccc([N+](=O)[O-])cc1)c1ccc2ccccc2n1	aSyn 5UTR act -88

From PubChem BioAssay
